# Data as given in PubChem BioAssay (NCATS).
# Results filed as inconclusive are left out. Activity calls are given as the source filed them. The call rests on the fitted dose curve; in most records, active means well fitted curve in the direction sought with a large enough effect; inconclusive means small, poorly fitted or top-dose-only effect, or another doubt; inactive means no such curve, though single readings can be large or run the other way. Residues, ends and D or L forms follow the SMILES beside them. *: point of attachment. Cbz = O=C(OCc1ccccc1)*
# Biological target: phosphoglycerate mutase (Leishmania major) (UniProt Q4Q090)
# Experiment: qHTS Validation Assay to Find Inhibitors of Phosphoglycerate Mutase (AID 504548)
# Details: biochemical enzyme activity; Potency: inhibition qHTS; series mostly up to 57.5 µM; activity change, negative = inhibition: at the top concentration
# Excerpt: NIH Molecular Libraries Probe Production Network [MLPCN]
# NIH Chemical Genomics Center [NCGC]
# PI Name: Malcolm Walkinshaw, University of Edinburgh
# Several species of the Trypanosomatidae family of parasitic protozoans cause a spectrum of diseases throughout the tropical and subtropical world. Sleeping sickness, caused by two subspecies of Trypanosoma brucei, is endemic to areas of sub-Saharan Africa, while Chagas disease, a manifestation of Trypanosoma cruzi infection, is prevalent throughout Central and South America. In addition, many species of Leishmania are responsible for a range of cutaneous and visceral diseases, causing ulcers, destructive lesions and kalaazar, a lethal infection of the viscera. Collectively, these organisms infect 30 million people worldwide (~500 million live in endemic areas), and account for ~130,000 deaths annually. Given their debilitating and prevalent nature, trypanosomatid parasites impose a heavy medical, economic and social burden on entire populations, primarily in the developing world. The problem is further exacerbated by the fact that existing treatments have progressed little in the past 50 years, and current drugs show high toxicity and poor efficacy.
# Blood-stream stages of T. brucei are entirely dependent on glycolysis as a source of ATP, and the tricarboxylic acid cycle and oxidative phosphorylation are both repressed. Glycolysis in axenically cultured T. cruzi, representing the intracellular pathogenic stage, is also essential for these parasites. […] Previous studies have shown that the glycolytic enzyme, phosphoglycerate mutase (PGAM), is a viable target for drugs to kill these parasites. […] Furthermore, the cobalt centers present within PGAM are only found in trypanosomatid and plant PGAMs, and are known to be required for activity, thereby providing an additional target. Moreover, trypanosomatid PGAMs are completely different from the enzyme that performs the same function in humans: the parasite and host enzymes share no structural or even mechanistic features; specificity is therefore unlikely to be an issue.
# NCGC Assay Protocol Summary:
# Briefly, 3ul of substrate buffer (all columns) are dispensed into Greiner white solid bottom 1536-well assay plates. Compounds are then transferred via Kalypsys pin tool equipped with 1536-pin array (10nl slotted pins, V&P Scientific, San Diego, CA). Following addition of compound, 1ul of Lm PGAM (1.25nM final concentration, columns […]) is added to initiate the reaction; columns 3-4 receive only TEA buffer as negative controls. The plates are then incubated at room temperature for 45 minutes. Kinase-GloPlus reagent is added (2ul) and plates incubated for 10 minutes, before being transferred to a ViewLux high-throughput CCD imager (PerkinElmer) wherein single end-point measurements of luminescence are acquired using a clear filter. All reagents are diluted in an assay buffer consisting of 100 mM TEA (pH 7.6), 5 mM MgCl2 and 0.01% Tween-20.
# On the % scale 0 is the no-effect control and ±100 the full control effect.
# phosphoglycerate mutase (Leishmania major), sequence (Q4Q090 1-553): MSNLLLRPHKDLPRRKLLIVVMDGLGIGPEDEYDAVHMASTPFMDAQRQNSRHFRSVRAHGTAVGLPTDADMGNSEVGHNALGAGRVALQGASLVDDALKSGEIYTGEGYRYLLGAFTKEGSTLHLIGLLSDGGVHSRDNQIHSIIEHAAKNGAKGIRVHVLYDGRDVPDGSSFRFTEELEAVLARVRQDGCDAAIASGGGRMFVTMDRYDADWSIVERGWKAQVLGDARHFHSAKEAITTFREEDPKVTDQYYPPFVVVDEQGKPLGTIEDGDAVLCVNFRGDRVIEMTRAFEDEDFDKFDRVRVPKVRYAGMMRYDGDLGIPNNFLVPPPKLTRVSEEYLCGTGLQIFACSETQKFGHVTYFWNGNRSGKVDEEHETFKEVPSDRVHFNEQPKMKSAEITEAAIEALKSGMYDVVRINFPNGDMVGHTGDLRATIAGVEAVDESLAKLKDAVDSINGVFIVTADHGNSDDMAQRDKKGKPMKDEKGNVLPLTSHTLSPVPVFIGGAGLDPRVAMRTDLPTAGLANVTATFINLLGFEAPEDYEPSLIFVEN
row,Structure (SMILES),"activity change, negative = inhibition"
1,CSC(=N)N,-3.35% (inactive)
2,Oc1cc2c(cc1O)C(c1ccccc1)CNCC2 (stereo not given),1.04% (inactive)
3,O=C1NC(=O)c2cc(Nc3ccccc3)c(Nc3ccccc3)cc21,14.8% (inactive)
4,CC(C)[C@@H]1CC[C@@H](C)C[C@@H]1P(=O)(c1ccccc1)c1ccccc1,-7.28% (inactive)
5,NCCS(=O)O,1.28% (inactive)
6,NCCCNCCCCNCCCN,2.09% (inactive)
7,NC/C=C\C(=O)O,10.7% (inactive)
8,C=C1C[C@@]23CC[C@H]4[C@@](C)(CCC[C@@]4(C)C(=O)O)[C@@H]2CC[C@]1(O)C3,0.602% (inactive)
9,CC(=O)NNC(=O)N1Cc2ccccc2Oc2ccc(Cl)cc21,-7.17% (inactive)
10,NC(N)=NC(N)=Nc1cccc(Cl)c1,-4.2% (inactive)
11,NCCNS(=O)(=O)c1cccc2c(Cl)cccc12,-9.75% (inactive)
12,CCC1(O)CC2CN(CCc3c([nH]c4ccccc34)[C@@](C(=O)OC)(c3cc4c(cc3OC)N(C=O)C3[C@]45CCN4CC=C[C@@](CC)([C@@H](OC(C)=O)[C@]3(O)C(=O)OC)[C@H]45)C2)C1 (stereo not given in full),2.52% (inactive)
13,O=C(O)c1ccccc1Nc1cccc(OCc2ccc3ccccc3n2)c1,-2.23% (inactive)
14,CC(C)[C@H](NC(=O)OCc1ccccc1)C(=O)N[C@H](C=O)Cc1ccccc1 (Cbz-Val-Phe-aldehyde),-4.28% (inactive)
15,Nc1ccc(CCNc2ncnc3c2ncn3C2OC(CO)C(O)C2O)cc1 (stereo not given),-2.96% (inactive)
16,CC(C)(C)c1ccc(/C=C/C(=O)Nc2ccc3c(c2)OCCO3)cc1,-2.98% (inactive)
17,COc1cccc(OC)c1OCCNCC1CSc2ccccc2O1 (stereo not given),-9.87% (inactive)
18,N#C/C(=C\c1ccc(O)c(O)c1)C(=O)NCCc1ccccc1,15.2% (inactive)
19,CC(=O)N[C@@H](Cc1c[nH]c2ccccc12)C(=O)OCc1cc(C(F)(F)F)cc(C(F)(F)F)c1,-5.43% (inactive)
20,NC1C=CC=C(C(=O)O)C1 (stereo not given),2.68% (inactive)

row,Structure (SMILES),"activity change, negative = inhibition"
1,OC[C@H]1O[C@@H](n2cnc3cncnc32)[C@H](O)[C@@H]1O,12% (inactive)
2,CCCCS(=N)(=O)CC[C@H](N)C(=O)O (stereo not given in full),6.35% (inactive)
3,O=c1[nH]c(=O)c2nc3ccccc3nc2[nH]1,7.16% (inactive)
4,O=C1C2C=CC=CC2=NC(=S)N1CCN1CCC(=C(c2ccc(F)cc2)c2ccc(F)cc2)CC1 (stereo not given),6.06% (inactive)
5,NC[C@@H]1O[C@H](c2ccccc2)Cc2c1ccc(O)c2O,18% (inactive)
6,O=c1ccn([C@@H]2O[C@H](COP(=O)(O)OP(=O)(O)O)[C@@H](O)[C@H]2O)c(=O)[nH]1,-3.89% (inactive)
7,c1ccc(CN2CCC3(CCCc4ccccc43)CC2)cc1,6.93% (inactive)
8,Cc1nc(N=Nc2cc(S(=O)(=O)O)c3cc([N+](=O)[O-])cc(S(=O)(=O)O)c3c2)c(COP(=O)(O)O)c(C=O)c1O,16.9% (inactive)
9,NCCC1CCCC(CCN)N1 (stereo not given),4.2% (inactive)
10,O=c1oc(Cl)c(Cl)c2ccccc12,12.2% (inactive)
11,CN(C)C(=O)/N=N/C(=O)N(C)C,11.6% (inactive)
12,N#Cc1cc([N+](=O)[O-])c2sc(C(N)=O)[n+]([O-])c2c1,4.08% (inactive)
13,C=CCNc1ncnc2ccc(Br)cc12,10.2% (inactive)
14,CCN(CC)CCOC(=O)c1cc(Cl)c(N)cc1OC,-1.17% (inactive)
15,CC(C)(CO)Cc1cc(C(C)(C)C)c(O)c(C(C)(C)C)c1,-2.61% (inactive)
16,CC(C)(C)NCC(O)COc1cccc2[nH]c(=O)[nH]c12 (stereo not given),1.53% (inactive)
17,Cc1nc2c(OCc3ccccc3)cccn2c1CC#N,5.85% (inactive)
18,Nc1ccc(-c2nc3ccc(-c4nc5ccc(N)cc5[nH]4)cc3[nH]2)cc1,-0.0828% (inactive)
19,O=C(O)C1CCCNC1 (stereo not given),1% (inactive)
20,OCC1NCC(O)C(O)C1O (stereo not given),0.373% (inactive)
